Several values for one entry are separate records, joined by “and”; a condition that tells them apart may be missing. Identical values can stand only once. The panel holds about 83,000 compounds, 20% with a hit somewhere; the sample as a whole holds those more often.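 Plates (96-well) were seeded with cells, treated with compound at one concentration, and incubated for 48 hours before percent growth was determined.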 Values without a mark were called inactive. Activity calls are given as the source filed them. The calls were made as follows: active = growth percent below 10; inactive = the rest.
How the values were obtained:
Assay in all cases: NCI-60 one-dose screen, 48 h (100 = growth as untreated, 0 = no growth, -100 = all killed)
Conditions in all cases: 10 µM unless noted
DU-145 prostate = test system: DU-145 prostate
K-562 leukemia = test system: K-562 leukemia
MALME-3M melanoma = test system: MALME-3M melanoma
MDA-MB-231 breast = test system: MDA-MB-231 breast
RXF 393 renal = test system: RXF 393 renal
SF-268 CNS = test system: SF-268 CNS
SF-295 CNS = test system: SF-295 CNS
SF-539 CNS = test system: SF-539 CNS
UACC-257 melanoma = test system: UACC-257 melanoma
M14 melanoma = test system: M14 melanoma

Compound | growth (DU-145 prostate) | growth (K-562 leukemia) | growth (MALME-3M melanoma) | growth (MDA-MB-231 breast) | growth (RXF 393 renal) | growth (SF-268 CNS) | growth (SF-295 CNS) | growth (SF-539 CNS) | growth (UACC-257 melanoma) | growth (M14 melanoma)
O=C(N=Nc1c(O)[nH]c2ccc(Br)cc12)c1ccc2nc(-c3ccc(Cl)cc3)[nH]c2c1 | -4.97% (active) | 10% | -34.7% (active) | -89.5% (active) | -42.3% (active) | -16.2% (active) | -62.8% (active) | -100% (active) | 46% | -3.86% (active)
COc1ccc(SC2c3cc(OC)ccc3Oc3nc(N)c(C#N)c(N)c32)cc1 (stereo not given) | 99.1% | 65.7% | 91.3% | 82.1% | 62% | 78.8% | 55.2% | 78% | 120% | 79.7%
Cc1ccc(-c2cc(-c3ccccc3)[nH]c(=O)c2C#N)cc1 | 97.3% | 74.4% | 106% | 83.8% | 101% | 92.9% | 90.4% | 81.9% | 101% | 111%
O=C(Nc1nc2ccc([N+](=O)[O-])cc2s1)Nc1ccccc1F | 25.8% | 7.7% (active) | -2.16% (active) | 4.62% (active) | 5.7% (active) | 29.5% | 3% (active) | -8.34% (active) | -4.98% (active) | 16.5%
COc1ccc2[nH]c(=O)cc(-n3ncc(C(=O)/C=C/c4cc(OC)c(OC)c(OC)c4)c3C)c2c1 | -2.23% (active) | 1.01% (active) | -25.7% (active) | 1.48% (active) | -74.8% (active) | 8.19% (active) | 11.3% | -59.8% (active) | -6.58% (active) | -48.3% (active)
C[C@@H]1CN(c2ccc3ncc(C#Cc4cncc(C(=O)Nc5ccc(CN6CCN(C)CC6)c(C(F)(F)F)c5)c4)n3n2)C[C@@H](C)O1 | -85.7% (active) | -28.1% (active) | -97.5% (active) | -93.1% (active) | -96.1% (active) | -56.2% (active) | -100% (active) | -100% (active) | -86.6% (active) | -94% (active)
CNS(=O)(=O)N1CCc2c(Br)c3c(c(OC)c2C1CCc1ccccc1)OCO3 (stereo not given) | 12.1% | 13.1% | -65% (active) | -62.8% (active) | -59.7% (active) | -12% (active) | -75.3% (active) | -86.5% (active) | -24.5% (active) | -9.58% (active)
COc1ccc2[nH]c(=O)c(CSc3ccccc3Nc3nccc(-c4ccc(C(F)(F)F)cc4)n3)cc2c1 | 27.3% | 19.5% | 47.4% | 31.6% | -41.2% (active) | 19.5% | 5.31% (active) | 0.901% (active) | 50.3% | 52.3%
Fc1cccc(CNc2nc(SCCN3CCOCC3)nc3c2cnn3CC(Cl)c2ccc(Br)cc2)c1 (stereo not given) | 49.9% | -4.59% (active) | -19.6% (active) | 6.57% (active) | 29.5% | 35% | -10.5% (active) | 10.8% | 20.1% | 28%
CC(C)(C)c1cc(-c2cc(-c3ccccc3)[nH]c(=O)c2C#N)cc(C(C)(C)C)c1 | 34.5% | 62.9% | 37.6% | -21.4% (active) | -2.55% (active) | 40.8% | 0.897% (active) | 21.1% | 43.1% | 40.2%
Cn1cc(-c2cc3nc(-c4cn(C)c5ncccc45)cc(N)n3n2)c2cc(F)ccc21 | 21.8% | 20.7% | 62% | 3.66% (active) | -14.4% (active) | 52.3% | 28.3% | 12.8% | 72.7% | 71.2%
CC(C)(C)c1ccc(OCc2nc3ccccc3n2-c2cccc(N)c2)cc1 | 80.8% and 124% | 33.3% and 101% | 48.7% and 101% | 53.4% and 106% | 75.3% and 90.7% | 74.4% and 112% | 57.7% and 100% | 66.7% and 100% | 73.8% and 111% | 99.8% and 103%
CC(C)(C)OC(=O)N1C/C(=C\c2ccc(F)cc2)C(=O)/C(=C/c2ccc(F)cc2)C1 | 9.97% (active) | 9.9% (active) | -75.5% (active) | -54.4% (active) | -88.1% (active) | -46.1% (active) | -75.1% (active) | -98.3% (active) | -42.1% (active) | -71.5% (active)
C=CCSc1nnc(-c2c(C)nc3sccn23)o1 | 110% | 98.3% | 109% | 92.6% | 99.9% | 110% | 89.2% | 90.4% | 86.9% | 92.5%
CCOC(=O)/C(F)=C/C1CC1C1CCN(C(=O)OC(C)(C)C)CC1 (stereo not given) | 73.2% | 76.1% | 94% | 99.3% | 105% | 98.6% | 99.3% | 103% | 111% | 106%
Cc1cc(N=C(N)c2ccccc2)ccc1OCCCCCCCCn1ccnc1 | – | 12.4% | -77.2% (active) | – | – | -12.2% (active) | – | – | -2.36% (active) | -17.5% (active)
CC1=C(C(=O)Nc2ccccc2)C(c2cccc3ccccc23)n2c(nc3ccccc32)N1 (stereo not given) | 29% | 82.9% | 43.8% | 53.8% | 13.9% | 19.8% | 32.2% | 43.8% | 45.1% | 65.7%
COc1ccc(-c2nc3ccc(-c4nnc(SCc5ccccc5)o4)cc3[nH]2)cc1OC | 17.2% | 56.8% | 15.9% | -34.4% (active) | -34.1% (active) | 35.2% | 55.4% | -44.5% (active) | 78.4% | 40.7%
Cc1cc(Cl)ccc1NC(=O)Nc1ccc(-c2ccc3c(c2)NC(=O)/C3=C\c2ccc[nH]2)cc1 | 96.3% | 83.3% | 99.9% | 108% | 122% | 109% | 105% | 91.9% | 117% | 108%
Cc1nn(-c2ccccc2)c2ncn(CC(=O)N/N=C/c3ccccc3O)c(=O)c12 | 51.6% | 26.5% | 55.9% | 35.9% | 42.2% | 38.9% | 24.9% | 46.7% | 54.9% | 45.2%
COc1cc(/C=C/C(=O)c2cnn(-c3cc(=O)[nH]c4ccc(Cl)cc34)c2C)cc(OC)c1OC | -72.8% (active) | -12.4% (active) | -20.4% (active) | -5.1% (active) | -84.1% (active) | -23.8% (active) | -71.5% (active) | -69.3% (active) | -33.8% (active) | -49% (active)
CCCCC[C@@H]1C/C=C(\C)[C@@H](O)C(C)(C)C(=O)[C@@H](C)/C=C(\C)[C@@H]2C[C@H](O)C[C@](O)(CC(=O)O1)O2 | 41.3% | 13.6% | 34.9% | 83.4% | 68% | 43.1% | 11% | 73.8% | 1.3% (active) | 49.6%
COc1cccc(C(N)=Nc2ccc(OCCCCCCCCn3cncn3)cc2)c1 | – | 15.8% | 37.4% | – | – | 27% | – | – | 39.1% | 22.6%
CN1C(=O)C(O)(CC(=O)c2cc3ccccc3oc2=O)c2ccccc21 (stereo not given) | 137% | 72.7% | 94.7% | 91.8% | 122% | 98.8% | 96.3% | 93.3% | 109% | 94.2%
